From PubChem BioAssay AID2732 (Emory University Molecular Libraries Screening Center, 2010) come the findings set out here.

The campaign covered roughly 220,000 compounds. About 8,200 (3.7%) were called active. The sample holds actives, similar compounds and a random draw of the others, so the mix is not that of the screen.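 Rule for the calls: active = compounds that reduced the stress-induced luciferase reporter signal by more than about 70% of percent inhibition (limit read from the data); inactive = the rest.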

This experiment in a line: blockers of ER-stress CHOP reporter expression – cell-based, unfolded protein response, luciferase reporter, primary screen (AID 2732).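 Note: 0% = tunicamycin plus vehicle and 100% = wells without tunicamycin.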 As to conditions: CHO-K1 CHOP-promoter luciferase, tunicamycin-induced, 15-18 h; at 10 µM; stronger effect = higher value. Background: A reporter such as luciferase makes a cellular process visible.
As usually defined, the inhibition is the change of the read-out against control, counted positive when it falls. For the molecule `O=C(CN1CCN(S(=O)(=O)c2ccc(F)cc2)CC1)Nc1ccccc1F`, the inhibition was 14.5% (inactive).
As to `C1=C(CCNc2ncnc3c2cnn3-c2ccccc2)CCCC1`, the inhibition was 88% (active).
With `S=c1[nH]nc(-c2ccco2)n1/N=C/c1ccccc1` the figure was 13.8% (inactive); with `COc1ccccc1CNC(=O)c1ccc(SC)cc1OC`, 2.76% (inactive).
For the molecule `Cc1cc2nnc(SCC(=O)N3CCN(c4ccccc4)CC3)n2c(N)n1`, the inhibition is 23.7% (inactive).
As to `COC(=O)/C=C(\Oc1ccccc1)C1(O)CCCCC1`, the inhibition is 7.27% (inactive).
The result for `O=C(NNC(=S)NC1CC2CCC1C2)c1ccc(Cl)cc1` (stereo not drawn) reads -10.6% (inactive); that for `Cc1cc(NC(=O)/C=C/C(=O)N(c2ccccc2C)C(C(=O)NC2CCCC2)c2ccc(F)cc2)no1` (stereo not drawn), 87.6% (active); that for `CCc1cc(C(=O)c2ccc(OC)cc2)c(NC(=O)CN2CCN(C)CC2)s1`, 9.91% (inactive).
With `NC(=O)COc1ccc(NC(=O)c2ccccc2-c2ccccc2)cc1` the figure was 6.67% (inactive); with `Cc1ccc(NC(=O)CC(=O)Nc2ccc(C)cc2)cc1`, 20.6% (inactive); with `CC1CCN(CCC(=O)Nc2ccccc2)CC1`, -9.3% (inactive).
The result for `Cc1ccc(Oc2nc(-c3ccccn3)nc3ccccc23)cc1` reads -40.5% (inactive).
Consider `O=[N+]([O-])c1ccc(N2CCSCC2)cc1O`, for which the inhibition was 13.8% (inactive).
The result for `CC(C)C(=O)Nc1ccc2oc(=O)ccc2c1` reads 8.38% (inactive); that for `COc1ccc(Br)c2c1C(=O)CC2`, 10.2% (inactive).
The result for `c1ccc2c(NC3C4CC5CC(C4)CC3C5)nc(N3CCOCC3)nc2c1` (stereo not drawn) reads 83.1% (active).
With `COc1ccc(-c2csc(NC3OC(=O)c4ccccc43)n2)cc1` (stereo not drawn) the figure was -118% (inactive); with `Cc1ccccc1NC(=O)Cc1nnc(SCC(=O)N2CCN(c3ccccc3)CC2)n1C`, 26.1% (inactive); with `CCOC(=O)C1CCCN(C(=O)CN(c2ccc(OC)cc2)S(=O)(=O)c2c(C)noc2C)C1` (stereo not drawn), 10.8% (inactive).
As for `O=C(Nc1ccnc(-c2ccncc2)n1)c1cccs1`, the inhibition was 10.6% (inactive).
For `CN(C)c1ccc(/C=N/N(Cc2ccccc2)c2ccccc2)cc1`, the inhibition is 1.37% (inactive).
The result for `COc1cc(C2CC(=O)c3cnc(NC(C)=O)nc3C2)cc(OC)c1OC` (stereo not drawn) reads 30.2% (inactive); that for `O=C(/C=C/c1ccc(Cl)c([N+](=O)[O-])c1)c1ccc(O)cc1`, -208% (inactive).
With `O=C(Nc1ccc(N2CCN(C(=O)c3ccccc3)CC2)c(Cl)c1)c1ncn[nH]1` the figure was 37.5% (inactive); with `Cc1cnc(C(=O)OCC(=O)NCCCc2ccccc2)cn1`, 4.94% (inactive).
With `CC1=C/C(=N\OS(=O)(=O)c2ccccc2)C=CC1=O` the figure was 108% (active).
Regarding `Cc1ccc(/C=N/NC(=O)CSc2ccccn2)o1`, the inhibition is -0.26% (inactive).
With `CCN1CCC2(CC1)N=C(c1ccc(F)cc1)C(=S)N2C(=O)c1ccc(C)cc1` the figure was 95.4% (active); with `CSc1nc(C)cc(SC(C(C)=O)C(=O)Nc2ccccc2)n1` (stereo not drawn), 9.45% (inactive).
The result for `COc1cc(OC)c(OC)cc1/C=N/Nc1ncnc2c1[nH]c1ccc(C)cc12` reads -33.8% (inactive); that for `COc1cccc(NC(=O)c2ccc(S(=O)(=O)N(C)C)cc2)c1`, -15.2% (inactive); that for `CCOC(=O)c1c(C)nn(-c2ncccc2NC(=O)CCC(=O)O)c1C`, 15.2% (inactive).
With `COc1ccc(Nc2nc(NCc3ccco3)nc(N/N=C/c3ccccc3Cl)n2)cc1` the figure was -19.9% (inactive); with `Cc1nc(C(=O)NCc2ccccc2)sc1C1(C)CC(c2cccnc2)=NO1` (stereo not drawn), 22.9% (inactive); with `Clc1ccc(Cc2nnc(-c3cccs3)o2)cc1`, -8.41% (inactive).
Take `CC1CCCN(Cc2nc3c(c(=O)n(C)c(=O)n3C)n2CC(=O)c2ccccc2)C1` (stereo not drawn): the inhibition was 3.62% (inactive).
The result for `CCC(=O)N1CCCc2ccccc21` reads -4.19% (inactive); that for `COc1ccc(CCn2c(NN=C3CCCC3)nc3c2c(=O)[nH]c(=O)n3C)cc1`, -6.27% (inactive); that for `COc1ccc(C(=O)Nc2ccc(CN3CCOCC3)cc2)cc1`, -29.9% (inactive).
With `O=c1oc2ccccc2cc1-c1csc(Nc2ccc(O)cc2)n1` the figure was -72.5% (inactive).
The result for `Cc1ccc(-c2nnc(-c3ccc(NC(=O)c4cccs4)cc3)o2)cc1` reads 89% (active).
For the molecule `Cc1cccc(NC(=O)c2sc3nc4c(c(-c5ccco5)c3c2N)CCC4)c1`, the inhibition is 34.4% (inactive).
With `CC(=O)Nc1ccc(/C=N/NC(=O)c2cccs2)cc1` the figure was -21.6% (inactive).
With `Cc1ccccc1-c1nnn(CC(=O)c2ccc(S(=O)(=O)N3CCCC3)cc2)n1` the figure was 76% (active); with `O=C(c1ccccn1)c1ncc(C(F)(F)F)cc1Cl`, 23.4% (inactive).
The result for `O=C(Nc1ccc(F)c(Cl)c1)C1CCN(S(=O)(=O)c2cccnc2)CC1` reads 24.3% (inactive); that for `Cc1ccc(NNC(=O)c2cccs2)cc1Cl`, -7.82% (inactive).
As for `CCc1c(C)sc(NC(=O)c2ccc(Br)o2)c1C(=O)OC`, the inhibition is 88.9% (active).
With `Cc1cc(C)cc(NS(=O)(=O)c2ccc(F)cc2)c1` the figure was 10.9% (inactive); with `COc1cc(NC(=O)c2ccc(CNc3c(N4CCCC4)c(=O)c3=O)cc2)cc(OC)c1OC`, -0.87% (inactive); with `NC(N)=Nc1nc2ccc(Br)cc2c(=O)[nH]1`, 74.1% (active).
With `Cc1ccc(Nc2nc(-c3ccc(O)cc3O)cs2)nc1`, the inhibition is 88.9% (active).
The result for `CN(C(=O)CSc1nncc2ccccc12)C1CCCCC1` reads 4.17% (inactive); that for `COc1ccccc1CNC(=O)Cn1c(=O)oc2cc(Cl)ccc21`, 4.18% (inactive); that for `COc1ccc(/C=C2/S/C(=N/N=C3\CC4CCC3(C)C4(C)C)NC2=O)cc1` (stereo not drawn), 88.5% (active).
With `COc1ccc(CCNC2=CC(=O)CC(C)(C)C2)cc1` the figure was 6.34% (inactive).
The result for `COc1ccc(N2C(=O)C3C(C2=O)C(C(=O)c2ccccc2)N2CCCC32)cc1` (stereo not drawn) reads 11.9% (inactive); that for `COP1(=O)C[C@@H](O)[C@@H](O)[C@@H](COCc2ccccc2)O1` (stereo partly drawn), -7.84% (inactive); that for `CN(C)C(=O)c1nc2ccc(Cl)cn2c1CNCc1cccc(OC(F)(F)F)c1`, -1.69% (inactive).
Consider `CC(=O)Nc1nc(C)c(-c2csc(Nc3ccc(S(N)(=O)=O)cc3)n2)s1`, for which the inhibition is 18.6% (inactive).
On to `CCCc1ccc(-c2c(C)sc(NC(=O)c3ccnn3C)c2C#N)cc1`, for which the inhibition is 76.4% (active).
With `Cc1ccc(NC(=O)c2nc[nH]c2C(=O)N[C@@H](CCCCNC(=O)OC(C)(C)C)C(=O)OC(C)(C)C)cc1` the figure was 60.9% (inactive).
